Laboratory results: PubChem BioAssay (Tox21)
Results filed as inconclusive are left out. Activity calls are given as the source filed them. Unless noted, the call rests on the fitted dose curve; in most records, active means well fitted curve in the direction sought with a large enough effect in the repeat runs; inconclusive means weak or mixed curves; inactive means no such curve, though single readings can be large; an effect the other way counts as inactive or inconclusive.

What was measured:
[1] = qHTS RealTime-Glo MT Cell Viability Assay in HEK293 cells - 8 hour (AID 1224887); further: top concentration of the series differs between compounds; nearly all actives have a fitted effect of over 50% in size
Summary of the method: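 Measured as luminescence from the same continuously cultured HEK293 wells at successive time points (0, 8, 16, 24, 32, 40 h) after compound addition. Reagent present from seeding; dosing at 5 h; incubation 37 C.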

[2] = qHTS RealTime-Glo MT Cell Viability Assay in HepG2 cells - 0 hour (AID 1224889); further: nearly all actives have a fitted effect of over 50% in size
Summary of the method: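 Tox21 10K library screened in qHTS format on HepG2 cells carrying RealTime-Glo reagents. Compounds were added after a 5 h preincubation, and the luminescent signal from continuous culture was measured repeatedly during 40 h treatment.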

[3] = A CellTox Green Cytotoxicity Assay to monitor cytotoxicity in HepG2 cells - 8 hour (AID 1224890); further: nearly all actives have a fitted effect of over 45% in size
Summary of the method: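 Fluorescent DNA-binding dye, 600 HepG2 cells/well, 5 h preincubation then compound in DMSO; same plates read at 0–40 h, 37 C.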

[4] = qHTS assay to identify small molecule antagonists of the estrogen receptor alpha (ER-alpha) signaling pathway using the BG1 cell line in the presence of 0.1 nM 17-beta-estradiol - cell viability counter screen (AID 1259241); further: nearly all actives have a fitted effect of over 40% in size
Summary of the method: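 Cells were plated and left 24 hr, compounds in DMSO were pinned in, 17beta-estradiol was added to 0.1 nM final, and after 22 hr CellTiter-Fluor reagent was added for 30 min before fluorescence was read.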

[5] = qHTS assay to identify small molecule HDAC inhibitors (AID 1259364);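 further: wild-type HCT-116 cells with endogenous class I/II HDAC activity; top concentration of the series differs between compounds; nearly all actives have a fitted effect of over 45% in size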
Summary of the method: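 After a 2 hr compound incubation (37C, 5% CO2), HCT-116 cells seeded at 1,500/well the day before received HDAC-Glo reagent; signal read as luminescence after 30 min at room temperature.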

[6] = qHTS assay to identify small molecule HDAC inhibitors - cell viability counter screen (AID 1259365); further: series mostly up to about 92 µM; nearly all actives have a fitted effect of over 50% in size
Summary of the method: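 Counter screen in wild-type HCT-116 cells: compounds dissolved in DMSO are pin-transferred onto overnight-plated cells and left 2hr at 37C. ATP-based CellTiter-Glo luminescence then measures viable cells.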

[7] = qHTS assay to identify small molecule agonists of the sonic hedgehog signaling (Shh) pathway - cell viability counter screen (AID 1259366); further: nearly all actives have a fitted effect of over 50% in size
Summary of the method: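 Cells are plated at 2,000 per well and left 4hr at 37C, 5% CO2 before compound addition. After 23hr of treatment, CellTiter-Fluor reagent is added for 1hr at 37C and fluorescence is measured.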

[8] = qHTS assay to identify small molecule antagonists of the sonic hedgehog signaling (Shh) pathway - cell viability counter screen (AID 1259367); further: nearly all actives have a fitted effect of over 55% in size
Summary of the method: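 Conditioned medium drove Shh signaling in 3T3 Gli1-Luc cells exposed to compounds at 37C and 5% CO2. Viability was determined from CellTiter-Fluor fluorescence, with reagent incubated 1 hr after 23 hr of treatment.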

[9] = qHTS assay to identify small molecule agonists of the sonic hedgehog signaling (Shh) pathway (AID 1259368; calls by dose curve;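 further: NIH/3T3-derived 3T3Gli1-Luc cells carrying a stable Gli1-driven firefly luciferase reporter; series mostly up to about 92 µM; nearly all actives have a fitted effect of over 15% in size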)
Summary of the method: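 Stable NIH/3T3 Gli1-Luc reporter clone; 24 hr cpd exposure after a 4 hr settling period; luminescence endpoint.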

[10] = qHTS assay to identify small molecule antagonists of the sonic hedgehog signaling (Shh) pathway (AID 1259369; calls by dose curve; further: nearly all actives have a fitted effect of over 45% in size)
Summary of the method: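 Gli1 transcriptional reporter (firefly Luc) in NIH/3T3 background, conditioned-medium activated. 24hr exposure, luminescence endpoint.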

[11] = qHTS assay to identify small molecule agonists of the androgen receptor (AR) signaling pathway in the presence of an antagonist - cell viability counter screen (AID 1259379);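 further: MDA-kb2 human breast cancer cells carrying an MMTV luciferase reporter; series mostly up to about 92 µM; nearly all actives have a fitted effect of over 25% in size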
Summary of the method: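 Counter screen for cell viability run in parallel with the AR agonist-mode luciferase assay. MDA-kb2 cells were co-treated with nilutamide (3.0uM final) and compounds, then incubated 16 hr at 37C, and CellTiter-Fluor fluorescence was measured.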

[12] = qHTS assay to identify small molecule agonists of the estrogen receptor beta (ER-beta) signaling pathway - cell viability counter screen (AID 1259380); further: nearly all actives have a fitted effect of over 30% in size
Summary of the method: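 In this qHTS counter screen, HEK293T cells carrying an ER-beta/UAS beta-lactamase reporter, grown in 2% charcoal-stripped FBS, received compound for 16 hr; ATP-based CellTiter-Glo luminescence was then read after 30 min at room temperature.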

[13] = target: Estrogen receptor (Homo sapiens) (UniProt P03372); test: qHTS assay to identify small molecule antagonists of the estrogen receptor alpha (ER-alpha) signaling pathway using the BG1 cell line in the presence of 0.1 nM 17-beta-estradiol (AID 1259244); further: nearly all actives have a fitted effect of over 50% in size
Sequence of Estrogen receptor (Homo sapiens) (P03372 whole entry, looked up): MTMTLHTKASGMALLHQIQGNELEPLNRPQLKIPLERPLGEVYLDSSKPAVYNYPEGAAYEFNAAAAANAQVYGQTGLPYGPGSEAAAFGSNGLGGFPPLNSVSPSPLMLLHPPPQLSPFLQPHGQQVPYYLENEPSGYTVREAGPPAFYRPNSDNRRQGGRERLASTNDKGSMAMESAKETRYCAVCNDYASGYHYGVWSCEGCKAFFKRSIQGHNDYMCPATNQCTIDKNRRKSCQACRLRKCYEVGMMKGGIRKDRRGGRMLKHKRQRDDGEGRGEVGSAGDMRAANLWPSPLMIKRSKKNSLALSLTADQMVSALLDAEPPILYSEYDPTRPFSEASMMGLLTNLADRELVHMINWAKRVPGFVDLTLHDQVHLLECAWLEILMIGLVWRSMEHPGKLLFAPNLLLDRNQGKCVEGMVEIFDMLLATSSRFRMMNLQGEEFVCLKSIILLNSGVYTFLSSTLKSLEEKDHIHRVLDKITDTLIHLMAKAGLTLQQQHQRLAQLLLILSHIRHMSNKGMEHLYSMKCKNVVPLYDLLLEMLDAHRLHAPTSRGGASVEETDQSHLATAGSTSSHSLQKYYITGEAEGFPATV
Summary of the method: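 Seeding of stripped-serum-adapted VM7Luc4E2 cells, 24 h attachment, compound transfer, then 0.1 nM final 17beta-estradiol; after 22 h incubation, ONE-Glo reagent and luminescence reading.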

[14] = qHTS assay to identify small molecule phospholipidosis (PLD) inducers (AID 1259344; active means well fitted curve in the direction sought with a large enough effect; an effect the other way counts as inactive or inconclusive)
Summary of the method: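 After 4 h attachment on collagen I, HepG2 cells were dosed with compound alongside LipidTOX Red, kept 24 h at 37 C, fixed, and imaged for lamellar phospholipid pits.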

[15] = target: Estrogen receptor beta (Homo sapiens) (UniProt Q92731); test: qHTS assay to identify small molecule agonists of the estrogen receptor beta (ER-beta) signaling pathway (AID 1259377; active means well fitted activation curve with a large enough effect in the signal ratio in the repeat runs, not every such curve was filed as active; the % refers to the signal ratio)
Sequence of Estrogen receptor beta (Homo sapiens) (Q92731 whole entry, looked up, the tested form may be a part): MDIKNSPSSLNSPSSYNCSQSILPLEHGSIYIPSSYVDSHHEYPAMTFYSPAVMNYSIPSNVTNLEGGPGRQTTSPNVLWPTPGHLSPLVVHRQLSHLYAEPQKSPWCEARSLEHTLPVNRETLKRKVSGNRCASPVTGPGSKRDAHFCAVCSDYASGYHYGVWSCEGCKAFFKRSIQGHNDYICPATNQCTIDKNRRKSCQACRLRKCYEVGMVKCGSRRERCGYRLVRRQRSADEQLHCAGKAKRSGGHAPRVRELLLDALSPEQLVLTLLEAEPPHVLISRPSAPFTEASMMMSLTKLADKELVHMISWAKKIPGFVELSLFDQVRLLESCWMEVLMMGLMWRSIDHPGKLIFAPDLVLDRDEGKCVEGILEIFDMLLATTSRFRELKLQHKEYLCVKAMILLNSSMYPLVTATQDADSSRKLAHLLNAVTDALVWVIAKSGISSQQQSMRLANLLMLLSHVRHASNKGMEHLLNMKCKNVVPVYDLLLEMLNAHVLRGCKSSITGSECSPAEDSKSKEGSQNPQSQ
Summary of the method: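 Agonist mode cell assay in GripTite HEK293T cells expressing an ER-beta fusion that drives beta-lactamase from an Upstream Activator Sequence; 16 hr compound exposure at 37C, then 2 h LiveBLAzer B/G FRET substrate at room temperature, fluorescence read-out.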

[16] = target: Estrogen receptor beta (Homo sapiens) (UniProt Q92731); test: qHTS assay to identify small molecule antagonists of the estrogen receptor beta (ER-beta) signaling pathway (AID 1259378; active means well fitted inhibition curve with a large enough effect in the signal ratio in the repeat runs, not every such curve was filed as active; the % refers to the signal ratio)
Summary of the method: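 ER-beta-UAS-bla HEK293T (GripTite) cells in 2% charcoal-stripped FBS medium were preincubated 6 hr at 37C, dosed with compound, then stimulated with 1 nM E2 (final) for 16 hr; beta-lactamase reporter read by B/G FRET fluorescence after 2 hr substrate loading.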

[17] = qHTS assay to identify small molecule antagonists of the androgen receptor (AR) signaling pathway using the MDA cell line in the presence of 0.5 nM R1881 - cell viability counter screen (AID 1259242); further: nearly all actives have a fitted effect of over 45% in size
Summary of the method: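 Human breast carcinoma MDA-kb2 cells, cultured without CO2, receive compounds alongside 0.5 nM (final) R1881 agonist. After 16 hr at 37C, viability is taken as live-cell protease signal.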

[18] = A CellTox Green Cytotoxicity Assay to monitor cytotoxicity in HEK293 cells - 16 hour (AID 1224888); further: nearly all actives have a fitted effect of over 35% in size
Summary of the method: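 Homogeneous no-lysis format: HEK293 cell suspension mixed with CellTox Green reagent, seeded, incubated 5 h at 37 C/5% CO2, then dosed by pintool with compound in DMSO.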

[19] = target: Androgen receptor (Homo sapiens) (UniProt P10275); test: qHTS assay to identify small molecule antagonists of the androgen receptor (AR) signaling pathway using the MDA cell line in the presence of 0.5 nM R1881 (AID 1259243); further: nearly all actives have a fitted effect of over 50% in size
Sequence of Androgen receptor (Homo sapiens) (P10275 whole entry, looked up): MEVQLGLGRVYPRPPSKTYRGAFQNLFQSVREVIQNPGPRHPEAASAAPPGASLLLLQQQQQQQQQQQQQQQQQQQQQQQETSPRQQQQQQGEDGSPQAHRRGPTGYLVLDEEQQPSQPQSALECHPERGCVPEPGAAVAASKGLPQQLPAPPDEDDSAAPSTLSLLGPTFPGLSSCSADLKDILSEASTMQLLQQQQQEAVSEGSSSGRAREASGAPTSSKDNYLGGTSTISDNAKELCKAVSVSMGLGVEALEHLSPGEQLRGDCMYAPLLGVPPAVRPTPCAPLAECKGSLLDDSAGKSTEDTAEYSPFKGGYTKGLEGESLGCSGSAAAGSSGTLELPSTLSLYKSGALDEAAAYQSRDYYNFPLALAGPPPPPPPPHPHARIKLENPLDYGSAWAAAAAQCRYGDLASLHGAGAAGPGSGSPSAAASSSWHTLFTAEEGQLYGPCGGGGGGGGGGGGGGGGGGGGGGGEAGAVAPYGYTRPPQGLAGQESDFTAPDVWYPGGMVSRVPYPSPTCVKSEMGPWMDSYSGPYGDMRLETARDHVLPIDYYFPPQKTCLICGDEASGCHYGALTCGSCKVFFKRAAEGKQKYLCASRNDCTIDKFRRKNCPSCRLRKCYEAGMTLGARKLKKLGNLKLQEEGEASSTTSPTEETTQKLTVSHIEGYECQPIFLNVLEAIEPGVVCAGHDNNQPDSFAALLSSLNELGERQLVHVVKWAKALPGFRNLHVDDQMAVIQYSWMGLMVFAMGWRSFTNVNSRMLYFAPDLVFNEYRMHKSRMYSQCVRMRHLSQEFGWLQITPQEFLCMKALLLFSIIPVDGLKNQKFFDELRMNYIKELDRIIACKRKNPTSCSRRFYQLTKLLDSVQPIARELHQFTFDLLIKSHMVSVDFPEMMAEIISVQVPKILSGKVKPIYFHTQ
Summary of the method: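 Cells: MDA-kb2 (MMTV-luc). Stimulus: 0.5 nM R1881. Time: 16 hr, 37C, no CO2. Detection: ONE-Glo luminescence after 30 min at RT.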

[20] = target: Androgen receptor (Homo sapiens) (UniProt P10275); test: qHTS assay to identify small molecule agonists of the androgen receptor (AR) signaling pathway in the presence of an antagonist (AID 1259381; calls by dose curve; further: nearly all actives have a fitted effect of over 15% in size)
Summary of the method: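 AR antagonist background: nilutamide 3.0uM final. Cell line: MDA-kb2, MMTV-driven luciferase, responsive to both AR and GR. Exposure 16hr, 37C, no CO2; ONE-Glo luminescence.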

Measured: Potency

CC(O)COC(C)(C)C (configuration not stated)
not listed: [13] | [14] | [15] | [16] | [17] | [18] | [19] | [20]
inactive: all other assays above

CC(C)(C)NC[C@H](O)COc1cccc2c1CCCC2=O
not listed: [10] | [17] | [18] | [19] | [20]
inactive: all other assays above

O=C(O)CCCCCC(=O)O
not listed: [14] | [17] | [18] | [19] | [20]
inactive: all other assays above

O=[N+]([O-])c1c(Cl)cc(Cl)cc1Cl
not listed: [12] | [13] | [14] | [17] | [18] | [19] | [20]
inactive: all other assays above

CCCCCCCCCCOC(C)=O
not listed: [2] | [14] | [15] | [16] | [18] | [19] | [20]
inactive: all other assays above

O=Cc1ccccc1Cl
not listed: [13] | [14] | [18] | [19] | [20]
inactive: all other assays above

CC(CO)(CO)CO
not listed: [1] | [12] | [14] | [19] | [20]
inactive: all other assays above

CC(O)CC(C)O (configuration not stated)
not listed: [13] | [14] | [15] | [16] | [18] | [19] | [20]
inactive: all other assays above

Cc1c(Cl)cccc1Cl
not listed: [5] | [14] | [18] | [19] | [20]
inactive: all other assays above

COC(=O)c1cccc(Cl)c1
not listed: [8] | [12] | [14] | [17] | [18] | [19] | [20]
inactive: all other assays above

[O-][n+]1cccc(/C(Cl)=N/OC[C@@H](O)CN2CCCCC2)c1
not listed: [2] | [10] | [14] | [18]
inactive: all other assays above

CCCCOC(=O)C(C)O (configuration not stated)
not listed: [14] | [15] | [16] | [17] | [18] | [19] | [20]
inactive: all other assays above

COc1cc(/C=C/C(N)=O)cc(OC)c1OC
not listed: [1] | [14]
inactive: all other assays above

Fc1ccccc1
not listed: [12] | [14] | [15] | [16] | [18] | [19] | [20]
inactive: all other assays above

CC1CCc2c(N3CCC(O)CC3)c(F)cc3c(=O)c(C(=O)O)cn1c23 (configuration not stated)
not listed: [1] | [15] | [16] | [19] | [20]
inactive: all other assays above

CO/N=C(/C(=O)N[C@@H]1C(=O)N2C(C(=O)[O-])=C(C[n+]3ccn4ncccc43)CS[C@H]12)c1nsc(N)n1
not listed: [1] | [5] | [19] | [20]
inactive: all other assays above

C=CC(=O)CCCCC
not listed: [13] | [14] | [15] | [16] | [17] | [18] | [19] | [20]
inactive: all other assays above
